In PubChem BioAssay (NCI):
The panel holds about 83,000 compounds, 20% with a hit somewhere; the sample as a whole holds those more often.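 Step 1: grow cells in 96-well plates. Step 2: add test compound at a single concentration. Step 3: incubate 48 h. Step 4: record percent growth.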 Calls of active or inactive are those of the source. How the source made its calls: active means growth percent below 10; inactive means the rest.

Tests used:
Assay in all cases: NCI-60 one-dose screen, 48 h (100 = growth as untreated, 0 = no growth, -100 = all killed)
Conditions in all cases: 10 µM unless noted
[1] = system: T-47D breast
[2] = system: BT-549 breast
[3] = system: MDA-MB-435 melanoma
[4] = system: SW-620 colon
[5] = system: MCF7 breast
[6] = system: HCT-116 colon
[7] = system: HCC-2998 colon
[8] = system: KM12 colon

SMILES | growth [1] | growth [2] | growth [3] | growth [4] | growth [5] | growth [6] | growth [7] | growth [8]
Nc1ccc(-c2cc3c(Nc4ccc(Oc5cccc(C(F)(F)F)c5)c(Cl)c4)ncnc3s2)cc1 | 43.8% (inactive) | 73% (inactive) | 70.3% (inactive) | 101% (inactive) | 34.7% (inactive) | 67.9% (inactive) | 69% (inactive) | 44.5% (inactive)
Cc1cc(C)nc(SC2=C(Nc3ccc(C)c(Cl)c3)C(=O)N(Cc3ccccc3)C2=O)n1 | 26% [30 µM] (inactive) | 51.6% [30 µM] (inactive) | 51.5% [30 µM] (inactive) | 70.9% [30 µM] (inactive) | 39.6% [30 µM] (inactive) | 42.9% [30 µM] (inactive) | – | 66.2% [30 µM] (inactive)
COc1cccc(NC(=O)c2sc3nc(C)c(C(C)=O)cc3c2N)c1 | 54% (inactive) | 53.7% (inactive) | -41.1% (active) | 39.3% (inactive) | 30.1% (inactive) | 37.8% (inactive) | 54.5% (inactive) | 37.8% (inactive)
O=c1oc2c(C(F)(F)F)cccc2cc1-c1csc(Nc2ccc(OCCF)cc2)n1 | 71.1% (inactive) | 31.5% (inactive) | -22.9% (active) | 26.1% (inactive) | 15.3% (inactive) | -26.3% (active) | – | 2.28% (active)
CN(Cc1cc(Cl)cc(Cl)c1O)Cc1cc(Cl)cc(Cl)c1O | 76.4% (inactive) | 86.4% (inactive) | 68.2% (inactive) | 73.2% (inactive) | 67.6% (inactive) | 58.9% (inactive) | 83.5% (inactive) | 74.8% (inactive)
CN1CCN(c2nc(NCCCCNc3ccnc4cc(Cl)ccc34)c3ccccc3n2)CC1 | 96.1% (inactive) | 74.6% (inactive) | -10.5% (active) | 41.2% (inactive) | 51.3% (inactive) | 53.1% (inactive) | 57.4% (inactive) | 65.5% (inactive)
O=c1c2c3c(sc2nc(N/N=C/c2cn(-c4ccccc4)nc2-c2ccc(Cl)cc2)n1Cc1ccccc1)CCCC3 | 105% (inactive) | 92.1% (inactive) | 93.4% (inactive) | 107% (inactive) | 104% (inactive) | 90.3% (inactive) | – | 103% (inactive)
CN1CCN(c2nc(NCCCNc3ccnc4cc(Cl)ccc34)c3ccccc3n2)CC1 | 40.7% (inactive) | 74.5% (inactive) | -22.4% (active) | 15.7% (inactive) | 29.9% (inactive) | 37.3% (inactive) | 37.2% (inactive) | 41.9% (inactive)
C=C(C)[C@@H]1CC[C@]2(C(=O)OC)CC[C@]3(C)[C@H](CC[C@@H]4[C@@]5(C)C/C(=C/c6cccc(I)c6)C(=O)C(C)(C)[C@@H]5CC[C@]43C)[C@@H]12 | 93.6% (inactive) | 101% (inactive) | 96.6% (inactive) | 101% (inactive) | 89.2% (inactive) | 95.4% (inactive) | 99.7% (inactive) | 101% (inactive)
CC(C)(CCCN=C(N)Nc1ccc(Cl)cc1)c1ccc(F)cc1 | 53.9% (inactive) | 82.6% (inactive) | 63% (inactive) | 43.4% (inactive) | 52.9% (inactive) | 28.6% (inactive) | – | 57.5% (inactive)
COc1nc2c(c(=O)n1C)CN(Cc1ccccc1)C=N2 | 67.1% (inactive) | -4.81% (active) | 117% (inactive) | 99.6% (inactive) | 101% (inactive) | 107% (inactive) | 113% (inactive) | 98.9% (inactive)
NC(=O)c1cc(Br)ccc1NC(=O)/C=C/c1ccccc1 | 36.4% (inactive) | 90.1% (inactive) | -7.27% (active) | 29.1% (inactive) | 19.9% (inactive) | 38% (inactive) | 64.4% (inactive) | 20.7% (inactive)
CCCN1CCN(c2ccc3nc(-c4ccc5nc(-c6ccc(OCC)cc6)[nH]c5c4)[nH]c3c2)CC1 | 47.2% (inactive) | 71.2% (inactive) | 27.6% (inactive) | -83.7% (active) | -69.7% (active) | -89.8% (active) | -96.9% (active) | 42.8% (inactive)
NC(=NCCCOc1ccc(Cl)cc1)Nc1ccc(C(F)(F)F)cc1 | 2.82% (active) | 73.2% (inactive) | 8.95% (active) | 14.5% (inactive) | 9.17% (active) | 8.24% (active) | – | 25.2% (inactive)
C(=C\c1nccc2c1[nH]c1ccccc12)/c1ccccc1 | 29.8% (inactive) | 10.9% (inactive) | -38.9% (active) | 14.8% (inactive) | 8.84% (active) | 21.5% (inactive) | – | 15.6% (inactive)
COc1ccc(-c2nnc(SCC(=O)c3ccc(Cl)cc3)o2)cc1 | 89.6% (inactive) | 105% (inactive) | 108% (inactive) | 107% (inactive) | 108% (inactive) | 107% (inactive) | – | 102% (inactive)
Cc1nc(Nc2ccc(F)c(Cl)c2)sc1C(=O)O | 6.86% (active) | -0.289% (active) | 20.4% (inactive) | 24.8% (inactive) | 11.9% (inactive) | 8.02% (active) | – | -3.33% (active)
OCCN1CCN(c2nc(Nc3ccc(-c4nc5ccccc5[nH]4)cc3)c3cn[nH]c3n2)CC1 | -68.4% (active) | -52.3% (active) | -89.9% (active) | -85.4% (active) | -74.4% (active) | -80.1% (active) | – | -73.1% (active)
CCCc1cc(=O)n2c(C(=O)Nc3ccc(F)cc3)c(C(=O)Nc3ccc(F)cc3)sc2n1 | 97.1% [30 µM] (inactive) | 78.4% [30 µM] (inactive) | 83% [30 µM] (inactive) | 82.9% [30 µM] (inactive) | 62.6% [30 µM] (inactive) | 38.1% [30 µM] (inactive) | – | 84.9% [30 µM] (inactive)
Cc1ccc2c(c1)C(=O)/C(=C/c1cccc(OCC(=O)c3ccc(Cl)cc3)c1)CS2 | 84.9% (inactive) | 101% (inactive) | 65.3% (inactive) | 25.1% (inactive) | 47.4% (inactive) | 52.9% (inactive) | – | 60.3% (inactive)
COc1ccc(C(=O)COc2cccc(/C=C3\CSc4ccccc4C3=O)c2)cc1 | 69.7% (inactive) | -74.8% (active) | -21.1% (active) | -96.9% (active) | -79.8% (active) | -87.5% (active) | – | -77.3% (active)
O=C(O)COc1ccc(Cl)cc1C1CCCCC1 | 114% (inactive) | 117% (inactive) | 107% (inactive) | 104% (inactive) | 104% (inactive) | 101% (inactive) | – | 103% (inactive)
C/C1=C\CC[C@@]2(C)O[C@H]2[C@H]2OC(=O)C(CN3CCN(CC4C(=O)O[C@H]5[C@H]4CC/C(C)=C/CC[C@@]4(C)O[C@@H]54)CC3)[C@@H]2CC1 (some centres not stated) | 81.5% (inactive) | 105% (inactive) | 89.1% (inactive) | 86.3% (inactive) | 74.4% (inactive) | 88% (inactive) | – | 98.5% (inactive)
COc1cccc(-c2nc(SCC(=O)Nc3ccc(C(=O)/C=C/c4ccc(OC)c(OC)c4)cc3)[nH]c(=O)c2C#N)c1 | 78.1% (inactive) | 85.4% (inactive) | 92.3% (inactive) | 112% (inactive) | 82.4% (inactive) | 77.7% (inactive) | – | 81.5% (inactive)
O=C1/C(=C/c2ccc(OCCCOc3ccc(Cl)cc3)cc2)N=C2SCCCN12 | 50.5% (inactive) | 72.1% (inactive) | 93.2% (inactive) | 102% (inactive) | 69.5% (inactive) | 45.8% (inactive) | – | 70.8% (inactive)
COc1ccc2c(c1)C(=O)/C(=C/c1cccnc1)CC2 | 80.2% (inactive) | 101% (inactive) | 89.5% (inactive) | 102% (inactive) | 45.3% (inactive) | 81.2% (inactive) | – | 66.2% (inactive)
C=C1C(=O)O[C@H]2[C@H]1CC/C(COC(=O)NCCc1ccc(OC)c(OC)c1)=C\CC[C@@]1(C)O[C@@H]21 | 33.2% (inactive) | 64.3% (inactive) | 58.3% (inactive) | 18.9% (inactive) | 34.8% (inactive) | 5.66% (active) | – | 84.4% (inactive)
O=c1c(F)cn(Cc2ccccc2CCl)c(=O)n1Cc1ccccc1CCl | -49.5% (active) | -73.9% (active) | -67.1% (active) | -74.6% (active) | -47.7% (active) | -56.9% (active) | – | -16.2% (active)
NC(=NC1C2CC3CC(C2)CC1C3)Nc1ccc(I)cc1 (configuration not stated) | 2.31% (active) | 53.7% (inactive) | 30.7% (inactive) | 20.9% (inactive) | 9.29% (active) | 8.08% (active) | – | 45.9% (inactive)
